{
  "source": "PubChem BioAssay (Tox21)",
  "note": "Inconclusive results are not listed. Activity calls are given as the source filed them. Calls come from the whole dose curve; as a rule, active = well fitted curve in the direction sought with a large enough effect in the repeat runs; inconclusive = weak or mixed curves; inactive = no such curve, though single readings can be large; an effect the other way counts as inactive or inconclusive. % is set by controls: 0 for no effect and ±100 for the full control effect; potency is the fitted concentration of half-maximal effect. Note: nearly all actives have a fitted effect of over 45% in size.",
  "data": [
    {"assay": "qHTS assay to identify small molecule antagonists of the androgen receptor (AR) signaling pathway - cell viability counter screen (AID 743033)", "details": "AR-bla HEK293 viability, CellTiter-Glo luminescence, 16 h; series mostly up to 58.5 µM; activity change, negative = cytotoxicity: at the top concentration", "values": [
      {"smiles": "CCOS(C)(=O)=O", "activity change, negative = cytotoxicity": "9.11% [at 78.9 µM] (inactive)"},
      {"smiles": "O=C(O)c1ccccc1C(=O)Nc1cccc2ccccc12", "activity change, negative = cytotoxicity": "-2.05% (inactive)"},
      {"smiles": "C[C@H]1CNCCc2ccc(Cl)cc21", "activity change, negative = cytotoxicity": "1.89% (inactive)"},
      {"smiles": "Cc1ccccc1C(=O)Nc1cccc(OC(C)C)c1", "activity change, negative = cytotoxicity": "-14.8% (inactive)"},
      {"smiles": "COC(N)=O", "activity change, negative = cytotoxicity": "0.67% (inactive)"},
      {"smiles": "NC(=O)CI", "activity change, negative = cytotoxicity": "-9.92% [at 78.9 µM] (inactive)"},
      {"smiles": "C=CCN1CC[C@]23c4c5ccc(O)c4O[C@H]2C(=O)CC[C@@]3(O)[C@H]1C5", "Potency": "inactive"},
      {"smiles": "CC(C)O.CC(C)O.OCCN(CCO)CCO.OCCN(CCO)CCO.[Ti]", "activity change, negative = cytotoxicity": "-6.5% (inactive)"},
      {"smiles": "ClCCCCBr", "activity change, negative = cytotoxicity": "-3.72% [at 78.9 µM] (inactive)"},
      {"smiles": "CCOC(=O)COc1cc(-c2nn(C)c(OC(F)F)c2Cl)c(F)cc1Cl", "activity change, negative = cytotoxicity": "0.854% (inactive)"},
      {"smiles": "C=CC(=O)OC", "activity change, negative = cytotoxicity": "-3.87% [at 78.9 µM] (inactive)"},
      {"smiles": "O=C(CBr)c1ccccc1", "activity change, negative = cytotoxicity": "-3.6% [at 78.9 µM] (inactive)"},
      {"smiles": "CC(C)(CCl)C(=O)Cl", "activity change, negative = cytotoxicity": "-24.3% (inactive)"},
      {"smiles": "Nc1ccc([N+](=O)[O-])cc1[N+](=O)[O-]", "activity change, negative = cytotoxicity": "0.657% (inactive)"},
      {"smiles": "COC1=CC(=O)O[C@@H](CCc2ccccc2)C1", "activity change, negative = cytotoxicity": "-2.62% [at 78.9 µM] (inactive)"},
      {"smiles": "Cc1c(F)c(F)c(COC(=O)C2C(/C=C(\\Cl)C(F)(F)F)C2(C)C)c(F)c1F", "note": "(stereo unspecified)", "activity change, negative = cytotoxicity": "0.476% (inactive)"},
      {"smiles": "CCc1ccc(C(=O)NN(C(=O)c2cc(C)cc(C)c2)C(C)(C)C)cc1", "activity change, negative = cytotoxicity": "-10.5% (inactive)"},
      {"smiles": "CCOC(=O)C(Cl)C(C)=O", "note": "(stereo unspecified)", "activity change, negative = cytotoxicity": "-1.21% [at 78.9 µM] (inactive)"},
      {"smiles": "CCCCCC[N+](=O)[O-]", "activity change, negative = cytotoxicity": "2.68% [at 78.9 µM] (inactive)"},
      {"smiles": "CC(c1ccc(O)cc1)(c1ccc(O)cc1)c1ccc(O)cc1", "activity change, negative = cytotoxicity": "-25.7% (inactive)"},
      {"smiles": "CCCN(CCC)c1c([N+](=O)[O-])cc(S(C)(=O)=O)cc1[N+](=O)[O-]", "activity change, negative = cytotoxicity": "-14.7% (inactive)"},
      {"smiles": "COc1cc(Cl)c(OC)cc1Cl", "activity change, negative = cytotoxicity": "0.852% (inactive)"},
      {"smiles": "O=[N+]([O-])c1ccc(F)c([N+](=O)[O-])c1", "Potency": "inactive"},
      {"smiles": "NCCCNCCCN", "Potency": "49.7 µM (active)"},
      {"smiles": "C/C(=C\\c1ccccc1)[N+](=O)[O-]", "Potency": "24.5 µM (active)"},
      {"smiles": "Brc1ccc(Oc2ccccc2)cc1", "activity change, negative = cytotoxicity": "1.49% (inactive)"},
      {"smiles": "CC(Cl)Cl", "activity change, negative = cytotoxicity": "5.83% (inactive)"},
      {"smiles": "O=NN1CCNCC1", "activity change, negative = cytotoxicity": "-2.77% [at 78.9 µM] (inactive)"},
      {"smiles": "C=CC(=O)OCCCCO", "activity change, negative = cytotoxicity": "0.361% (inactive)"},
      {"smiles": "O=C1CN=C(c2ccccc2)c2cc(Cl)ccc2N1CC1CC1", "Potency": "inactive"},
      {"smiles": "CCOP(=S)(OCC)SCn1nnc2ccccc2c1=O", "Potency": "24.5 µM (active)"}
    ]},
    {"assay": "qHTS assay to identify small molecule antagonists of the androgen receptor (AR) signaling pathway using the MDA cell line - cell viability counter screen (AID 743041)", "details": "MDA-kb2 viability, CellTiter-Fluor, 16 h, cells co-treated with R1881 androgen agonist; series mostly up to 70.3 µM; viability change, negative = cytotoxic: at the top concentration", "summary_of_the_method": "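MDA-kb2 AR-luc cells (MMTV-luciferase, AR/GR responsive) treated with compounds plus R1881 agonist for 16 h at 37C. CellTiter-Fluor added at 15.5 h; fluorescence read after 30 min in the same wells.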", "values": [
      {"smiles": "C=CC(=O)NCNC(=O)C=C", "viability change, negative = cytotoxic": "-8.36% (inactive)"},
      {"smiles": "CCOS(C)(=O)=O", "viability change, negative = cytotoxic": "5.73% [at 95 µM] (inactive)"},
      {"smiles": "O=C(O)c1ccccc1C(=O)Nc1cccc2ccccc12", "viability change, negative = cytotoxic": "-0.477% (inactive)"},
      {"smiles": "C[C@H]1CNCCc2ccc(Cl)cc21", "viability change, negative = cytotoxic": "4.26% (inactive)"},
      {"smiles": "Cc1ccccc1C(=O)Nc1cccc(OC(C)C)c1", "viability change, negative = cytotoxic": "-17.5% (inactive)"},
      {"smiles": "O=C(OC1CCCCC1)c1ccccc1C(=O)OC1CCCCC1", "viability change, negative = cytotoxic": "4.25% [at 95 µM] (inactive)"},
      {"smiles": "COC(N)=O", "viability change, negative = cytotoxic": "-1.81% (inactive)"},
      {"smiles": "NC(=O)CI", "viability change, negative = cytotoxic": "22.1% [at 95 µM] (inactive)"},
      {"smiles": "C=CCN1CC[C@]23c4c5ccc(O)c4O[C@H]2C(=O)CC[C@@]3(O)[C@H]1C5", "Potency": "inactive"},
      {"smiles": "CC(C)O.CC(C)O.OCCN(CCO)CCO.OCCN(CCO)CCO.[Ti]", "viability change, negative = cytotoxic": "0.0934% (inactive)"},
      {"smiles": "ClCCCCBr", "viability change, negative = cytotoxic": "-10.5% [at 95 µM] (inactive)"},
      {"smiles": "CCOC(=O)COc1cc(-c2nn(C)c(OC(F)F)c2Cl)c(F)cc1Cl", "viability change, negative = cytotoxic": "-2.32% (inactive)"},
      {"smiles": "C=CC(=O)OC", "viability change, negative = cytotoxic": "-0.21% [at 95 µM] (inactive)"},
      {"smiles": "O=C(CBr)c1ccccc1", "viability change, negative = cytotoxic": "-1.13% [at 95 µM] (inactive)"},
      {"smiles": "CC(C)(CCl)C(=O)Cl", "viability change, negative = cytotoxic": "4.76% (inactive)"},
      {"smiles": "COC1=CC(=O)O[C@@H](CCc2ccccc2)C1", "viability change, negative = cytotoxic": "6.06% [at 95 µM] (inactive)"},
      {"smiles": "CS/C(C)=N/OC(=O)N(C)SN(C)C(=O)O/N=C(\\C)SC", "viability change, negative = cytotoxic": "-6.62% (inactive)"},
      {"smiles": "CCc1ccc(C(=O)NN(C(=O)c2cc(C)cc(C)c2)C(C)(C)C)cc1", "viability change, negative = cytotoxic": "16.1% (inactive)"},
      {"smiles": "CCOC(=O)C(Cl)C(C)=O", "note": "(stereo unspecified)", "viability change, negative = cytotoxic": "0.0783% [at 95 µM] (inactive)"},
      {"smiles": "CCCCCC[N+](=O)[O-]", "viability change, negative = cytotoxic": "8.92% [at 95 µM] (inactive)"},
      {"smiles": "CC(c1ccc(O)cc1)(c1ccc(O)cc1)c1ccc(O)cc1", "viability change, negative = cytotoxic": "-1.82% (inactive)"},
      {"smiles": "CCCN(CCC)c1c([N+](=O)[O-])cc(S(C)(=O)=O)cc1[N+](=O)[O-]", "viability change, negative = cytotoxic": "0.0172% (inactive)"},
      {"smiles": "COc1cc(Cl)c(OC)cc1Cl", "viability change, negative = cytotoxic": "2.47% (inactive)"},
      {"smiles": "O=[N+]([O-])c1ccc(F)c([N+](=O)[O-])c1", "Potency": "55 µM (active)"},
      {"smiles": "Brc1ccc(Oc2ccccc2)cc1", "Potency": "inactive"},
      {"smiles": "CC(Cl)Cl", "viability change, negative = cytotoxic": "-0.804% (inactive)"},
      {"smiles": "O=NN1CCNCC1", "viability change, negative = cytotoxic": "9.06% [at 95 µM] (inactive)"},
      {"smiles": "C=CC(=O)OCCCCO", "viability change, negative = cytotoxic": "-1.97% (inactive)"},
      {"smiles": "O=C1CN=C(c2ccccc2)c2cc(Cl)ccc2N1CC1CC1", "Potency": "inactive"},
      {"smiles": "CCOP(=S)(OCC)SCn1nnc2ccccc2c1=O", "Potency": "61.1 µM (active)"}
    ]}
  ]
}
